Laboratory results taken from PubChem BioAssay (NCI).
Compounds without any hit were thinned out: in the full panel of roughly 83,000, 20% have a hit.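 Percent growth is the endpoint: 0 to 100 indicates growth inhibition (40 means 60% inhibition), 0 means no net growth, and negative values indicate cell death.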 Active and inactive are the calls of the source. The calls were made as follows: active = growth percent below 10; inactive = the rest.

Columns and labels:
Assay in all cases: NCI-60 one-dose screen, 48 h (100 = growth as untreated, 0 = no growth, -100 = all killed)
Conditions in all cases: 10 µM unless noted
[1] = test system: SR leukemia
[2] = test system: RPMI-8226 leukemia
[3] = test system: OVCAR-8 ovarian
[4] = test system: OVCAR-5 ovarian
[5] = test system: OVCAR-4 ovarian
[6] = test system: SK-OV-3 ovarian
[7] = test system: IGROV1 ovarian
[8] = test system: OVCAR-3 ovarian
[9] = test system: HS 578T breast
[10] = test system: NCI/ADR-RES ovarian
[11] = test system: T-47D breast
[12] = test system: BT-549 breast
[13] = test system: MDA-MB-435 melanoma
[14] = test system: SW-620 colon
[15] = test system: MCF7 breast
[16] = test system: HCT-116 colon
[17] = test system: HCC-2998 colon
[18] = test system: KM12 colon

Measured: growth

NNC(=O)c1nc(N)n(-c2ccc(S(N)(=O)=O)cc2)n1
inactive: [1] 88.5% | [2] 91.4% | [3] 96.2% | [4] 101% | [5] 100% | [6] 94.7% | [7] 103% | [8] 89.2% | [9] 94.5% | [10] 100% | [11] 93.5% | [12] 92.7% | [13] 97.8% | [14] 96% | [15] 102% | [16] 95.3% | [17] 101% | [18] 95.5%

COc1ccc2cc(-c3cc(OC)c(OC)c(OC)c3)c(=O)oc2c1
inactive: [1] 26.8% | [2] 83.6% | [3] 82.8% | [4] 94.2% | [5] 79.9% | [6] 72% | [7] 82.3% | [8] 81.8% | [9] 75.5% | [10] 49% | [11] 56.5% | [12] 50.1% | [14] 44.3% | [15] 37.5% | [16] 46.9% | [17] 86.6% | [18] 65.8%
active: [13] 7.5%

O=C(c1ccc(Nc2nccc(NCCCCNc3ccnc4cc(Cl)ccc34)n2)cc1)N1CCCCC1
inactive: [3] 23% | [4] 91.9% | [5] 49% | [6] 97.7% | [7] 46.5% | [8] 36.6% | [9] 65% | [10] 89% | [12] 97.6% | [18] 54.2%
active: [1] -27.3% | [2] 8.24% | [11] -33.2% | [13] -67.6% | [14] 2.09% | [15] 4.09% | [16] -18.6% | [17] -11.2%

Cc1cccc(Cc2cnc(NC(=O)/C=C/c3ccco3)s2)c1
active: [8] -2.76% | [10] -24.6% | [13] -30.7% | [17] 6.44%
inactive: [1] 13.7% | [2] 27.9% | [3] 13.7% | [4] 39.1% | [5] 55.6% | [6] 33% | [7] 22.2% | [9] 14.8% | [11] 37.2% | [12] 25.8% | [14] 24.9% | [15] 14.9% | [16] 18.1% | [18] 13.3%

Cc1ccc(-c2c(-c3ccccc3)c(=O)oc3ccc(C)cc23)cc1
inactive: [1] 71.1% | [2] 87.7% | [3] 93.9% | [4] 113% | [5] 98.5% | [6] 101% | [7] 145% | [8] 117% | [9] 99.6% | [10] 93.2% | [11] 84.3% | [12] 108% | [13] 103% | [14] 99.5% | [15] 116% | [16] 72.8% | [17] 90.5% | [18] 92%

C=CCOC1=CC(=O)c2ccccc2C1=O
active: [1] 9.62% | [8] -13.4% | [13] -67.5% | [15] -2.95% | [16] 8.07%
inactive: [2] 92.7% | [3] 57.2% | [4] 110% | [5] 42.1% | [6] 109% | [7] 85.5% | [9] 81.7% | [10] 60.1% | [11] 54.2% | [12] 95.4% | [14] 33.2% | [17] 98% | [18] 87.8%

COc1cc(/C=C/C(=O)c2c(C)nc3ccccc3c2C)ccc1OCCCN1CCN(C(=O)c2ccco2)CC1
inactive: [1] 64.8% | [2] 31.4% | [3] 73.5% | [4] 95.5% | [5] 25.2% | [6] 107% | [7] 76.6% | [8] 97.9% | [9] 82.1% | [10] 55.6% | [11] 67.7% | [12] 86.3% | [13] 61.6% | [14] 68.3% | [15] 75.4% | [16] 76.6% | [17] 46.5% | [18] 98%

Nc1nc(N)c2c(n1)NC(c1ccccc1)C1CCc3ccccc3C1=N2 (stereo not drawn)
inactive: [1] 19.3% | [2] 24.5% | [3] 64.9% | [4] 112% | [5] 27.3% | [6] 57.9% | [7] 92.2% | [8] 38.4% | [9] 71.2% | [10] 23.9% | [11] 30.7% | [12] 39% | [13] 28.4% | [14] 58.9% | [15] 18.7% | [16] 26.1% | [17] 65.4% | [18] 39.1%

CC1CC2Oc3ccc(Cl)cc3C(=O)N2O1 (stereo not drawn)
inactive: [1] 98.2% | [2] 91.1% | [3] 107% | [4] 98.7% | [5] 117% | [6] 100% | [7] 125% | [8] 114% | [9] 102% | [10] 107% | [11] 104% | [12] 105% | [13] 105% | [14] 99.2% | [15] 112% | [16] 107% | [17] 97.5% | [18] 107%

CCCCCCCC/C=C\CCCCCCCCOc1ccccc1CC(=O)NCC[N+](C)(C)C
inactive: [1] 23.6% | [2] 56.1% | [3] 64.4% | [4] 25% | [5] 78.7% | [6] 81.9% | [7] 28.9% | [8] 83.2% | [9] 91.8% | [10] 104% | [11] 94.4% | [12] 77.4% | [13] 95.6% | [14] 69.5% | [15] 73% | [16] 65.8% | [17] 33.7% | [18] 36.4%

CC1CC(C(C)(C)C)C(=O)C(C(C)(C)C)C1 (stereo not drawn)
inactive: [1] 101% | [2] 111% | [3] 107% | [4] 99.6% | [5] 119% | [6] 105% | [7] 126% | [8] 118% | [9] 106% | [10] 114% | [11] 111% | [12] 110% | [13] 103% | [14] 101% | [15] 108% | [16] 108% | [17] 111% | [18] 108%

Cc1ccc(Cl)c(NS(=O)(=O)c2ccc(-c3cnc(C4CC4)o3)cc2)c1
active: [8] -1.26% | [13] -59.6%
inactive: [1] 15.7% | [2] 18.8% | [3] 28.1% | [4] 26.4% | [5] 48.3% | [6] 44.5% | [7] 27% | [9] 13.5% | [10] 19.5% | [11] 45% | [12] 34.5% | [14] 18.6% | [15] 12.4% | [16] 13.8% | [17] 26.8% | [18] 16.5%

COc1cccc(C(=O)NCCNc2cc(-c3cn(-c4ccccc4)nc3-c3cccc(OC)c3)ccn2)c1
inactive: [2] 39.1% | [3] 40% | [4] 91.7% | [5] 49.6% | [6] 54.6% | [7] 74.1% | [8] 54.5% | [9] 61.8% | [10] 47.2% | [11] 22.1% | [12] 40.8% | [13] 64.3% | [14] 71.1% | [15] 56.7% | [16] 40.9% | [17] 63.9% | [18] 41.5%
active: [1] 2.08%

Cc1cc(C)c2c(-c3nnc(N)s3)cc(=O)oc2c1
inactive: [1] 105% | [2] 72.3% | [3] 102% | [4] 103% | [5] 100% | [6] 108% | [7] 101% | [8] 105% | [9] 92.4% | [10] 102% | [11] 99.6% | [12] 98.8% | [13] 94.3% | [14] 98.2% | [15] 92.2% | [16] 102% | [17] 108% | [18] 98.8%

CCN(CC)Cc1cccc(C(=O)OC)c1
inactive: [1] 95% | [2] 91.8% | [3] 99.6% | [4] 94.1% | [5] 101% | [6] 89.4% | [7] 102% | [8] 111% | [9] 109% | [10] 102% | [11] 88.3% | [12] 93.1% | [13] 101% | [14] 101% | [15] 90.9% | [16] 89.9% | [17] 102% | [18] 102%

Cc1ccc(CCC(=O)Nc2ncc(Cc3cc(Cl)ccc3Cl)s2)o1
inactive: [1] 16.2% | [2] 19.9% | [3] 11.8% | [4] 23.2% | [5] 43.3% | [6] 33.1% | [7] 17% | [11] 54.3% | [14] 20.8% | [15] 13% | [18] 14.9%
active: [8] -0.778% | [9] 9.73% | [10] -4.35% | [12] 3.48% | [13] -36.8% | [16] 9.11% | [17] 8.63%
